Out of some 5,500 compounds screened, about 2,000 (36%) were called active. Roughly 18% stayed inconclusive and do not appear here. Rule as the data show it: active = normalized growth mostly below about 0.91 (no sharp cut-off); inconclusive = no clear call, values can overlap the other calls; inactive = mostly above about 0.92. This is one part of the list.
Assay: chemical genetic growth profiling, strain panel (AID 1159580);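 also: tested at 20 µM; growth read once vehicle control cultures reached saturation at 30 °C; 1 = growth at the plate median or of vehicle wells; lower values mean less growth of the strain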
Conditions: S. cerevisiae deletion strains, growth OD

Measured: normalized growth

COc1ccc([C@@H]2Sc3ccccc3N(CCN(C)C)C(=O)[C@@H]2OC(C)=O)cc1
inactive: locus YAL013W, strain DEP1, active compounds read low 0.989 | locus YAL040C, strain CLN3, active compounds read low 1.01 | locus YCL061C, strain MRC1 (second series), active compounds read low 0.988 | locus YDR150W, strain NUM1, active compounds read low 1.01 | locus YDR363W, strain ESC2, active compounds read low 0.951 | locus YER002W, strain NOP16, active compounds read low 1.02 | locus YGR078C, strain PAC10, active compounds read low 0.961 | locus YGR229C, strain SMI1, active compounds read low 0.971 | locus YJR075W, strain HOC1, active compounds read low 1 | locus YMR263W, strain SAP30, active compounds read low 0.993 | locus YMR307W, strain GAS1, active compounds read low 1 | locus YNL153C, strain GIM3, active compounds read low 1.01 | locus YNL175C, strain NOP13, active compounds read low 0.99 | locus YNL197C, strain WHI3, active compounds read low 1.1 | locus YNL224C, strain SQS1, active compounds read low 1.02 | locus YNL322C, strain KRE1, active compounds read low 0.967 | locus YOR083W, strain WHI5 (second series), active compounds read low 1.03 | locus YPL055C, strain LGE1, active compounds read low 0.955 | locus YPL241C, strain CIN2, active compounds read low 0.988

From PubChem BioAssay AID1159580 (chemical genetic matrix, 2015)
